The structures appear in SMILES notation. About 1,100 (0.31%) of roughly 360,000 compounds were called active. This is one part of a sample in which actives are shown more often than they occur. No stated cut-off is given here; in the data, active means activity change above about 30% (passing the limit was not always enough); inactive means the rest.

Hepatocyte nuclear factor 4-alpha (Homo sapiens), sequence (P41235 whole entry, looked up): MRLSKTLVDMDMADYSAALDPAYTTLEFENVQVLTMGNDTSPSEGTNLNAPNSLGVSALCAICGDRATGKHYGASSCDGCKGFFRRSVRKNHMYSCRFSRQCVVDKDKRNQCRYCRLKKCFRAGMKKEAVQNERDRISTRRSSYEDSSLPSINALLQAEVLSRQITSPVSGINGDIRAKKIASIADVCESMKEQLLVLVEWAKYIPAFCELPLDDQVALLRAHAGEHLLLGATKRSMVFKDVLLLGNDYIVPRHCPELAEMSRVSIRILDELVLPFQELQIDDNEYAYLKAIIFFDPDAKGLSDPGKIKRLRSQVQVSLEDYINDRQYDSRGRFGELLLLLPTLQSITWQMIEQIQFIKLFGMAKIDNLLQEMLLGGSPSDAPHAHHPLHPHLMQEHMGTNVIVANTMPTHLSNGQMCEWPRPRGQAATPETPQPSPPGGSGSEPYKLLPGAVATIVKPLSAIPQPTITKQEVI

This assay concerns the target Hepatocyte nuclear factor 4-alpha (Homo sapiens) (UniProt P41235). Description: HNF4-alpha DNA association modulation – biochemical, fluorescence polarization, FITC-DNA, primary screen (AID 1224865). To be noted: HNF4a-FITC DNA binding, 1 h, at 10 µM, active compounds read high. (In general: In fluorescence polarisation assays a small probe gives low polarisation when free and higher when bound to something large.)
For `COc1ccccc1CCNC(=O)CN1C(=O)NC2(CCCC2)C1=O`, the activity change was 1.6% (inactive). As for `Fc1cccc(Cc2c(-c3cccc(Cl)c3)nc3ccc(Br)cn23)c1`, the activity change was 42.3% (active). With `CCOc1ccc(C(=O)Nc2cccc(-c3ccc4nncn4n3)c2)cc1` the figure was -0.86% (inactive); with `CCn1c(SCC(=O)Nc2ccc3c(c2)OCCO3)nc2c(c1=O)SC(C)C2` (stereo not given), 1.48% (inactive).

Consider `C=CCn1c(SCc2cccc(F)c2)nc2cc(C(=O)N3CCC(C(N)=O)CC3)ccc2c1=O`, for which the activity change was 2.05% (inactive). With `Cc1noc(C)c1S(=O)(=O)Nc1ccc(C(=O)N2CCN(c3ccc(F)cc3)CC2)cc1` the figure was 1.2% (inactive); with `Cc1ccc(Cl)cc1NC(=S)N(CCN(C)C)Cc1cccs1`, -2.05% (inactive). Regarding `CC(C)n1c(O)c(N=Nc2ccccn2)c2ccccc21`, the activity change was 0.04% (inactive).

In the case of `COc1ccc(CCNS(=O)(=O)c2cn(C)nc2C)cc1`, the activity change is 1.38% (inactive).

Take `CCOC(=O)[C@@H]1[C@H]2COc3cc(OC)ccc3[C@H]2N2C(=O)N(c3ccc(F)cc3)C(=O)[C@]12C`: the activity change was -1.52% (inactive). For `Cc1ccc(Cl)cc1N1CCN(C(=O)c2cccc3c(=O)c(C)c(-c4ccccc4)oc23)CC1`, the activity change is -0.99% (inactive). On to `Cc1nc(-c2ccccc2)cn2c1nc1ccccc12`, for which the activity change is 43.5% (active). Turning to `COc1ccc(Cn2cccc(NC(=O)Nc3ccc(C#N)cc3)c2=O)cc1`, the activity change is -3.37% (inactive). As to `Cc1ccc2[nH]c(=O)c(CN3CCCCC3)c(-c3ccccc3)c2c1`, the activity change is -1.94% (inactive). For the compound `CN(C)c1ccc(-n2cccc2/C=C2/SC(=Nc3ccc(F)cc3)NC2=O)cc1`, the activity change is 35.7% (active). With `Cc1cccc(NS(=O)(=O)c2ccc([N+](=O)[O-])cc2)n1` the figure was 0.15% (inactive); with `COCCCn1c(=O)/c(=C/c2ccccc2OC(C)C)s/c1=C(\C#N)C(=O)Nc1ccc(C(=O)O)cc1`, 21.5% (inactive); with `C=CCn1c(SCC(=O)NC(=O)Cc2ccccc2)nc2ccccc2c1=O`, 1.95% (inactive). As for `COC(=O)C1=C(C(=O)OC)C2(OC1c1ccc(Br)cc1)C(=O)c1ccccc1C2=O` (stereo not given), the activity change is 0.81% (inactive). The same measure for `CCc1ccc(NC(=O)CC2C(=O)NCCN2C(=S)Nc2ccccc2)cc1` (stereo not given): 1.59% (inactive).

The values above are taken from PubChem BioAssay AID1224865 (Sanford-Burnham Center for Chemical Genomics, 2016).
